Bioassay records (PubChem)
The sample as a whole holds a higher share of hits than the screen did.
HT1080NT lethal – kills 2HG-producing HT-1080-NT fibrosarcoma cells; HT-1080-NT fibrosarcoma viability, CellTiter-Glo ATP luminescence, 48 h; Potency, µM (titrated, usually from 46.1 µM), inactives show at the top dose activity, negative = less viability, most hits filed as cytotoxic; 360,000 compounds, 1.6% hits;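 note: NT is the 2HG producing partner of a matched IDH1 knockdown line; potency is the fitted concentration of half-maximal effect; 0% = DMSO-treated cells and -100% = media-only wells without cells; nearly all actives have a fitted effect of over 55% in size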
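A 48-hour cytotoxicity screen used HT-1080-NT cells plated 2 hours before compound delivery. ATP-based CellTiter-Glo luminescence measured viability, normalized to DMSO and no-cell controls.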
TDP1 cell CPT – growth inhibition of DT40 Tdp1-/-;hTDP1 cells with camptothecin (screen for TDP1 inhibitors); 420,000 compounds, 12% hits; chicken DT40 Tdp1-/-;hTDP1 cells + 20 nM CPT, ATP luminescence, 48 h; Potency, µM (series often up to 46.2 µM), inactives show at the highest dose activity change, negative = growth inhibition, hits mostly inhibitors; note: potency is the fitted concentration of half-maximal effect; nearly all actives have a fitted effect of over 55% in size
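Chicken DT40 Tdp1-/- cells complemented with human TDP1, 400 cells/well, exposed to compounds plus 20 nM camptothecin for at least 48 h at 37 C; viability read as ATP content by CellTiter-Glo luminescence.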
TDP1 cell noCPT – qHTS for Inhibitors of human tyrosyl-DNA phosphodiesterase 1 (TDP1): qHTS in cells in absence of CPT | DT40 Tdp1-/- hTDP1 cells, no CPT, ATP luminescence, 48 h | Potency, µM (top dose mostly 46.2 µM), for inactives: at the highest dose activity change, negative = growth inhibition, hits mostly inhibitors | 420,000 compounds, 15% hits; note: potency is the fitted concentration of half-maximal effect; nearly all actives have a fitted effect of over 55% in size
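Growth kinetics read by CellTiter-Glo luminescence after ≥48 hr at 37 °C. Cells: DT40 Tdp1-/- stably carrying human TDP1, 400 per well, compound exposure in the absence of CPT (DMSO vehicle).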
HT1080 IDH1KD tx – toxicity to HT-1080 IDH1 knockdown cells (counter line); HT-1080 IDH1 knockdown viability, ATP luminescence, 48 h; Potency, µM (highest dose often 46.1 µM), for the others: top-dose activity, negative = toxicity, usual class: cytotoxic; 360,000 compounds, 2% hits;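 note: potency is the fitted concentration of half-maximal effect; 0% = DMSO wells and -100% = cell-free medium wells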
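In this qHTS, HT-1080 cells depleted of IDH1 are exposed for 48 h at 37 °C to compound titrations. Toxicity is scored from CellTiter-Glo luminescence, with DMSO as full viability and medium alone as none.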
12-LOX inh – blocks human arachidonate 12S-lipoxygenase; purified 12hLO, xylenol orange hydroperoxide absorbance; Potency, µM (series often up to 108 µM), for inactives: at the highest dose activity change, negative = inhibition, hits mostly inhibitors; 580,000 compounds, 1.1% hits; note: potency is the fitted concentration of half-maximal effect
Target sequence (P18054 whole entry, looked up): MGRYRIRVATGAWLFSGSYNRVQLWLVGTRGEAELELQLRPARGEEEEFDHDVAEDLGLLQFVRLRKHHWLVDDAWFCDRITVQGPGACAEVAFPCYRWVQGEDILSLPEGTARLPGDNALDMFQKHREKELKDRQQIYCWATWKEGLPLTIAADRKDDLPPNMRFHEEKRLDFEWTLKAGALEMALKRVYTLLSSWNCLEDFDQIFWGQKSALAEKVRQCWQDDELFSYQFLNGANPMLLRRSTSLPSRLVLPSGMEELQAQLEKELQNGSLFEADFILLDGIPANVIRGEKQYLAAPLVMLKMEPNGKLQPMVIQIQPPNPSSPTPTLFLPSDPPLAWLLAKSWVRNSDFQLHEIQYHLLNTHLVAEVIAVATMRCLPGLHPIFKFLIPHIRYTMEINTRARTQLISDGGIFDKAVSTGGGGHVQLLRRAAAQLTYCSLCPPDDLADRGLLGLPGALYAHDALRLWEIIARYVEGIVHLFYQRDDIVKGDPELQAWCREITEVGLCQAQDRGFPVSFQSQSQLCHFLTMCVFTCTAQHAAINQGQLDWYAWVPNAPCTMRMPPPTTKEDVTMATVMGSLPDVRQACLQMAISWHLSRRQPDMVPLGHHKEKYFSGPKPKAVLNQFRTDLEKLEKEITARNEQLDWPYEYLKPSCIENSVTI
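Purified human 12hLO at 150 nM in 25 mM Hepes, 0.01% Triton X-100, pH 7.0, preincubated 15 min at room temperature with compound. Reaction started with 40 uM arachidonic acid, 30 min at room temperature. Hydroperoxide measured by Fe-xylenol orange, 573/405 nm absorbance ratio.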
IL-1B inflam inh – inhibitors of inflammasome signaling (IL-1 beta secretion); THP-1 LPS/ATP IL-1B secretion, AlphaLISA, 16 h; stronger effect = lower value; activity change, % at 57.5 µM; 360,000 compounds, 4.7% hits; AID 743279; in the data active = activity change below about -50%; inconclusive = mostly about -30% to -49%
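Secreted IL-1B measured by AlphaLISA bead assay after 16 h compound exposure of THP-1 cells; compounds (final up to 57.5 uM) added 1 h before LPS (250 ng/mL) and ATP (1.25 mM) stimulation; lower signal means less secretion.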
An asterisk follows results filed as active; ? = inconclusive; nt = not tested or not shown; [ ] = remark or other dose. Unless noted, calls come from the whole dose curve; as a rule, active = well fitted curve in the direction sought with a large enough effect; inconclusive = small, poorly fitted or top-dose-only effect, or another doubt; inactive = no such curve, though single readings can be large; an effect the other way counts as inactive or inconclusive. Unless noted, % is set by controls: 0 for no effect and ±100 for the full control effect.

SMILES	HT1080NT lethal	TDP1 cell CPT	TDP1 cell noCPT	HT1080 IDH1KD tx	12-LOX inh	IL-1B inflam inh
COC(=O)Cc1nnn2c1[C@H](C)[C@H](c1cccc(OC)c1OC)OCC2	nt	nt	nt	nt	0%	nt
Cc1c(C(=O)NCc2ccccc2)oc2ccc(S(=O)(=O)N3CCC(C)CC3)cc12	nt	9.2µM*	9.2µM*	nt	6%	nt
CCCc1nnc2c(N(C)S(=O)(=O)c3ccc(C)cc3)nc3ccccc3n12	-4%	?	23µM*	-12%	-27%	2
CCOc1ccc(CCNC(=O)c2ccc3nc(N4CCOCC4)sc3c2)cc1OCC	15%	?	?	0%	0%	23
CC1=NN(C(=O)CSCc2ccc(F)cc2Cl)C(O)(C(F)(F)F)C1 (stereo not drawn)	nt	nt	nt	nt	-1%	nt
Cc1cc(=O)oc2c3c4c(cc12)OCCN4CCC3	6%	?	-29%	-8%	6%	11
CCOc1ccc2c(c1)sc1nc(=O)n(-c3ccc(Cl)c(Cl)c3)c(=O)n12	nt	-6%	-12%	nt	-13%	nt
Cc1ccc(S(=O)(=O)N2CCC(C(=O)Nc3ccccc3N3CCCCC3)CC2)cc1	-7%	18µM*	?	7%	4%	-17
O=C(Oc1ccc2cc(-c3nc4ccccc4s3)c(=O)oc2c1)C1CC1	nt	nt	nt	nt	-15%	nt
COc1cccc(Nc2ncc3ncc(=O)n(CCC#N)c3n2)c1	nt	-6%	-11%	nt	0%	nt
O=C(Cn1cncn1)N/N=C/c1ccc(Cl)cc1	15%	5%	-4%	20%	-1%	6
O=c1oc2ccccc2c(NC2CCCC2)c1NS(=O)(=O)c1ccc(Br)s1	nt	nt	nt	nt	-5%	nt
O=C(Cc1ccc(Br)cc1)OCc1cc(-c2ccc(Cl)cc2)no1	nt	nt	nt	nt	11%	nt
CCOC(=O)Cc1csc(NC(=O)c2ccc3ccccc3n2)n1	9%	?	18µM*	-1%	-6%	19
O=S(=O)(Nc1nc2ccccc2nc1N1CCCCC1)c1cc(Cl)ccc1Cl	nt	nt	nt	nt	1%	nt
Cc1ccc(S(=O)(=O)N2CCN(C(=O)c3cccs3)CC2)cc1C	0%	-23%	?	0%	0%	-7
Cc1cc(NC2CCCCC2)nc2ccccc12	-2%	?	16µM*	-5%	-5%	-91*
O=C(C(=NNc1ccccc1)C(=S)Nc1ccccc1)c1ccccc1	?	29µM*	?	24%	nt	-19
CC(Sc1nnc(Nc2ccccc2F)s1)C(=O)N(C)c1ccccc1 (stereo not drawn)	nt	nt	nt	nt	-21%	nt
COCc1c(C(C)C)nc(C(C)C)c(/C=C/[C@@H](O)C[C@@H](O)CC(=O)O)c1-c1ccc(F)cc1	nt	1.2µM*	0.6µM*	nt	nt	nt
CCOc1cccc(CNC(=O)c2c(OCC(C)C)cc(=O)n3c2CCCCC3)c1	nt	nt	nt	nt	45%	nt
FC(F)(F)c1ccc(Cl)c(N/N=C/c2cccc(OCc3ccccc3)c2)c1	nt	nt	nt	nt	7.1µM*	nt
CN(C)C1CCc2[nH]c3ccc(NC(=O)c4ccc(F)cc4)cc3c2C1 (stereo not drawn)	nt	nt	nt	nt	201%	nt
CCc1ccccc1NC(=O)CCCN1C(=O)CCn2nc(-c3cn(C)c4ccccc34)cc21	nt	-25%	-23%	nt	-19%	nt
OCc1ccccc1-c1nc2ccccc2s1	nt	nt	nt	nt	-1%	nt
SMILES	HT1080NT lethal	TDP1 cell CPT	TDP1 cell noCPT	HT1080 IDH1KD tx	12-LOX inh	IL-1B inflam inh
Cc1ccc(C(CNC(=O)Nc2ccc(Cl)cc2)N2CCN(C)CC2)cc1 (stereo not drawn)	?	?	?	?	7%	?
CCOc1cc(C2C(C(=O)OC)=C(C)NC3=C2C(=O)c2ccccc23)cc(Cl)c1O (stereo not drawn)	nt	?	18µM*	nt	3%	nt
CC1=C[C@@H](CN(C)CCc2ccccn2)[C@H](C(C)C)C[C@H]1Cc1nnc(-c2ccncc2)o1	nt	nt	nt	nt	26%	nt
CN(C)C(=O)CCC(=O)N1CCCC(C(=O)c2ccc3c4c(cccc24)CC3)C1 (stereo not drawn)	-18%	?	15µM*	-1%	0%	-8
Cc1ccc(NC(=O)C2C(c3ccccc3)C=CC(c3ccccc3)C2C(=O)O)cc1 (stereo not drawn)	-1%	29µM*	21µM*	-3%	0%	18
Cc1ccc(N(C(=O)c2snc(C(N)=O)c2N)C(C(=O)NCC2CCCO2)c2ccc(C)o2)c(C)c1 (stereo not drawn)	0%	18µM*	16µM*	-25%	?	?
CCOC(=O)c1c(C)[nH]c(C)c1S(=O)(=O)N(C)CC(=O)Nc1ccc(OC)cc1	nt	-34%	-15%	nt	-27%	nt
CC(C)n1cc(C(=O)N2CC[C@H](N3CCOCC3)[C@H](CCC(=O)O)C2)cn1	nt	nt	nt	nt	64%	nt
Cc1ccc(C2=NOC(=O)/C2=C\c2ccc(C)o2)cc1	13%	13µM*	23µM*	-1%	16µM*	-2
CC(=NNC(=S)N1CCCCC1)c1cccc(C)n1	-22%	0.0092µM*	0.018µM*	?	-24%	0
Cn1c(Oc2ccccc2NCc2cc(Br)ccc2O)cc(=O)n(C)c1=O	?	18µM*	23µM*	?	4%	9
CCN(CC)S(=O)(=O)c1ccc(N(C)C)c(NC(=O)C2CCCC2)c1	-9%	-15%	-12%	-1%	0%	-54*
COc1ccc(CCN(C)CCCOc2ccc(S(=O)(=O)c3[nH]c4ccccc4c3C(C)C)cc2)cc1OC	nt	13µM*	9.4µM*	nt	0%	nt
CN(C)CCCNC(=O)C1(O)c2cc(Br)ccc2NC(=O)N1c1c(F)cccc1F (stereo not drawn)	15%	3%	-1%	16%	65%	9
Cc1[nH]nc2c1C(C1CC=CCC1)C(C#N)=C(N)O2 (stereo not drawn)	?	21µM*	?	?	?	-112*
CCC(=O)N1CCCN(S(=O)(=O)c2ccc(C)cc2)C1c1ccc(OC)cc1 (stereo not drawn)	4%	-9%	15µM*	5%	-25%	16
COCC(=O)N1CCOC[C@H](Oc2ccc(C(F)(F)F)cn2)C1	nt	nt	nt	nt	39%[176 µM]	nt
Cc1cc(/C=N/n2cnnc2)c(C)n1-c1ccc(OCc2ccccc2F)cc1	?	21µM*	13µM*	?	-47%	-85*
N=c1ccn(Cc2c(Cl)cccc2Cl)cc1	?	1.3µM*	0.65µM*	?	0%	-13
COc1cccc(C(=O)N[C@H](C(=O)N2CCC[C@H]2C(=O)NCc2ccccc2)c2ccccc2)c1	nt	nt	nt	nt	1%	nt
OC(CON=C1c2ccccc2-c2ccccc21)CN1CCNCC1 (stereo not drawn)	21µM*	12µM*	7.3µM*	23µM*	-26%	-88*
